Experimental data published in ChEMBL document CHEMBL3988442, “University of Dundee, Small-Polar-MMV Screening Library” (2021).
Hit rate of the full screen: of about 69,000 compounds, about 950 (1.4%) showed an effect of 50% or more. Only a selection was taken, and strong results are over-represented in it overall.

The molecules below were run on Mycobacterium tuberculosis (assay: Cornell M. t heat shock assay; also: in the data most compounds retested in dose-response had high values).
Assay type: functional, organism-based
Design: dose or concentration left out as unconfirmed

SMILES	Percent Effect [%]
Cc1cccc(CNC(CN2CCN(C)CC2)c2ccccc2)c1 (configuration not stated)	-9.551
Cc1cc(N2CCCC2c2nnc3n2CCCCC3)nc(C)n1 (configuration not stated)	66.84
CCCC(=O)N(CCCN1CCOCC1)c1nc2c(C)ccc(Cl)c2s1.Cl	99.14
CNC(=O)[C@H]1C[C@@H]2CN(Cc3csc(C)n3)C[C@@H]2N1S(C)(=O)=O.O=C(O)C(F)(F)F	2.273
O=C(O)C(F)(F)F.O=C(O)C(F)(F)F.c1cc(CO[C@H]2CC[C@H]3[C@H]2OCCN3Cc2nccs2)ccn1	-1.961
CC(=O)N1N=C(c2ccccc2)OC1C(=O)NCCC1=CCCCC1 (configuration not stated)	-12.6
CC(C)CCNC(=O)c1csc(NC2CC2)n1	43.35
CCC(C)NC(=O)CS(=O)(=O)Cc1nc(-c2cccs2)no1 (configuration not stated)	65.94
O=C(O)C(F)(F)F.O=S(=O)(c1cccs1)N1CC[C@H](O)[C@@H]1Cc1ccncc1	-2.198
CCN(Cc1noc(C)n1)C(=O)CC1C(=O)NCCN1CC(C)(C)C (configuration not stated)	-17.37
O=C(c1ccco1)N1CCC(n2nc(-c3ccco3)ccc2=O)CC1	18.57
COc1ccc(CN2C[C@H]3C[C@H](CN(C)C)O[C@H]3C2)cc1.O=C(O)C(F)(F)F.O=C(O)C(F)(F)F	-20.17
CN(Cc1ccsc1)c1nc(-c2ccccn2)nc2c1CCNCC2	90.45
Cl.Cl.O=C([C@H]1CCCN1)N1CC2(CCNCC2)c2cc(Cl)ccc21	-22.31
Cn1cccc1C1CCCN1Cc1noc(C(C)(C)C)n1 (configuration not stated)	-40.09
O=C(CC1CC2(CCN(CC3CC3)CC2)c2ccccc21)NC1CCC1.O=C(O)C(F)(F)F (configuration not stated)	-33.11
COCc1ccccc1CNc1nnc(C)c(C)c1C#N	28.24
CC(=O)N1CCCC(c2cccc(-n3ccnc3)n2)C1 (configuration not stated)	-20.38
CCN1CC(O)CN(C(=O)c2cccc(C(F)(F)F)c2)CC1=O (configuration not stated)	31.6
O=C1N(Cc2ccc(F)cc2)CCCC12CCN(C1CCSCC1)C2 (configuration not stated)	56.84
Fc1cnc(N2CCCC3(COCCN(c4nccs4)C3)C2)nc1.O=C(O)C(F)(F)F.O=C(O)C(F)(F)F (configuration not stated)	4.049
O=C(O)C(F)(F)F.c1cc(CN2CCc3c(nnn3CC3CC3)C2COCC2CC2)co1 (configuration not stated)	-36.71
Cn1ccnc1CNC1CCCOc2c1ccc1ccccc21 (configuration not stated)	95.81

SMILES	Percent Effect [%]
CCOCC(=O)NCCCn1ccnc1-c1ccccc1	0.7963
COCC(=O)N1CCC2(CC1)CNc1ccc(F)cc12.O=C(O)C(F)(F)F	-6.982
CCO[C@H]1COC[C@@H]1NC(=O)c1c[nH]nc1C1CCCCC1	-8.48
COCCn1c2c(ccc1=O)CC(NCc1cccnc1OC)CC2.O=C(O)C(F)(F)F.O=C(O)C(F)(F)F (configuration not stated)	19.47
CCOCc1cnc2n1CCN(C(=O)c1cccc3c1OCCO3)C2C (configuration not stated)	51.66
NC(=O)C1Cn2ccnc2C2(CCN(C(=O)NC3CCCC3)CC2)O1.O=C(O)C(F)(F)F (configuration not stated)	2.522
Cl.O=C1CC2(CCNCC2)C(=O)N1c1cccc(F)c1	-6.229
CCN1CC[C@@H]2OC[C@H](C(=O)NCc3cccs3)C[C@@H]2C1	64.41
Cc1ccsc1CN1C[C@@H]2COC[C@]2(COCC(=O)N(C)C)C1.O=C(O)C(F)(F)F	-23.94
Cl.c1cnc2[nH]c(C3CCCNC3)c(CN3CCCOCC3)c2c1 (configuration not stated)	-14.8
CNCC(=O)N1CCCC1c1n[nH]cc1-c1ccccc1F.Cl (configuration not stated)	-23.25
CC(C)Cn1cncc1CNC(=O)c1cccc(CC2CCNCC2)c1	-17.32
Cc1ccc(C2CCCN2S(=O)(=O)N(C)Cc2cnccn2)o1 (configuration not stated)	-5.103
Cc1ccc(CN2CC3(CCN(C(=O)c4cccnc4)C3)C2)o1.O=C(O)C(F)(F)F.O=C(O)C(F)(F)F	25.41
O=C(CN1CCCC(c2ccn[nH]2)C1)Nc1nc2c(s1)CCCC2 (configuration not stated)	102.5
CC(C)Oc1ccc(CNC(=O)C2CCS(=O)(=O)C2)cn1 (configuration not stated)	-25.56
CN(C)C(=O)N1C[C@@H]2CC[C@H](C1)N(Cc1nnc(C3CC3)o1)C2	104.3
COCCN1CCC2(CC1)CC(NC(=O)COC)c1ccccc1O2.O=C(O)C(F)(F)F (configuration not stated)	-4.974
COc1cccc(CNCc2nc3ccccc3c(=O)[nH]2)c1	81.36
CCCc1nc(CNC(C)Cn2cccn2)cs1 (configuration not stated)	69.81
CC(Cn1cccn1)NCc1nc(-c2ccccn2)no1 (configuration not stated)	-7.12
CC(O)c1cccc(Nc2nc(NCCO)c3ccccc3n2)c1 (configuration not stated)	10.04
Cc1ccc(C2NC(=O)c3cc(C(C)C)sc3N2)cc1 (configuration not stated)	19.82

SMILES	Percent Effect [%]
CSc1nc(N)c2c(n1)N=C1COC(O)=C1C2c1cccc(Cl)c1 (configuration not stated)	2.564
O=C(O)C(F)(F)F.O=S(=O)(c1cccs1)N1CCCC2(COCCN(c3cccnc3)C2)C1 (configuration not stated)	1.74
Cc1ncc(CN2CCCN(Cc3noc(C4CC4)n3)CC2)s1	6.148
Cc1cnc(C(=O)N2CCN(C(=O)C(C)C)[C@@H]3CS(=O)(=O)C[C@@H]32)cn1	4.224
CO[C@@H]1CCN(Cc2ccoc2)C[C@@H]1Cc1ccccc1.O=C(O)C(F)(F)F	28.11
COc1cc(CNC(C)Cn2cccn2)cc(OC)c1 (configuration not stated)	-10.57
COCc1ncn2c1CN(C(=O)c1ccc3ccccc3n1)CC2.O=C(O)C(F)(F)F	-56.59
CCc1ccc(CN2C[C@H](OC)[C@H]3COC[C@H]32)o1.O=C(O)C(F)(F)F	46.3
Cl.O=C(c1cccnc1N1CCN(CCO)CC1)N1CCCC1	2.64
CNc1cc(C2CN(Cc3scnc3C)CCO2)nc(C)n1 (configuration not stated)	67.88
CCc1nc2ccccc2c(=O)n1CC1(O)CCNCC1.Cl	-1.704
COCCN1C[C@@H]2CCCO[C@@H]2[C@H](N(C)Cc2ccco2)C1.O=C(O)C(F)(F)F.O=C(O)C(F)(F)F	1.752
CCCS(=O)(=O)N1CC(=O)N(CCCc2ccccc2)CC(O)C1 (configuration not stated)	-29.16
Cc1noc(C2CCN(C(=O)CCc3ccccn3)CC2)n1	13.4
CC(C)N1CCN(c2ccc3ccc(C(=O)NC4CCCC4)cn23)CC1.O=C(O)C(F)(F)F	67.57
Clc1ccccc1C1(c2ccnc(C3CC3)n2)CCNCC1	-18.26
Cc1ccc(C(=O)N2CCC3(CC2)COC(COc2cccnc2)C3)o1.O=C(O)C(F)(F)F (configuration not stated)	-31.88
Cl.O[C@@H]1CN(Cc2ccc(F)c(F)c2)CC[C@H]1NCc1ccccn1	-13.15
Cc1nc(Nc2ncc(C)s2)cc(C2CCCN2S(C)(=O)=O)n1 (configuration not stated)	-9.231
CCCn1ncc(-c2ccnc(NC3CCSC3)n2)c1C (configuration not stated)	-0.2299
COc1coc(C(=O)Nc2nc(-c3ccncc3)cs2)cc1=O	-11.7
Cc1cccc(CN2CCC(NS(C)(=O)=O)CC2)n1	10.63
O=C(O)C(F)(F)F.O=C(O)C(F)(F)F.c1cncc(-c2nnn3c2COCC(CNCC2CCOCC2)C3)c1 (configuration not stated)	-15.79

SMILES	Percent Effect [%]
CN(C)C(=O)[C@H]1C[C@@H]2CCN(C3CCOCC3)C[C@@H]2O1.O=C(O)C(F)(F)F	2.005
O=C(CCCNC(=O)C1CCCO1)Nc1ccc(Cl)cc1 (configuration not stated)	-4.15
COCCNC(=O)c1cccnc1Oc1ccc(Cl)cc1	50.01
CN(C)[C@@H]1CCN(C(=O)c2ccsc2)[C@H]1Cc1cnn(C)c1	4.524
COc1cc(CNCc2ccnc(N3CCCC3)c2)cc(OC)c1.Cl	5.029
CCOCc1nn(C)c2c1CN(Cc1cccs1)CC2.O=C(O)C(F)(F)F	29.88
Cc1noc(C)c1C(=O)N1CCOC2(COCCN(C(C)C)C2)C1.O=C(O)C(F)(F)F (configuration not stated)	7.392
CCc1cnc(N)nc1NC(C)c1ccc(C)c(C)c1 (configuration not stated)	51.29
O=C(CCc1ccccc1Br)NS(=O)(=O)c1ccc2c(c1)OCCO2	6.065
NC1(c2nc(-c3cccs3)cc(=O)[nH]2)CCCCC1	-38.51
CC(C)c1nc(C2CCCN2CCc2ccccn2)no1 (configuration not stated)	-39.31
Cc1nc(CN2CCCC(N(C)c3cnc4ccccc4n3)C2)no1 (configuration not stated)	68.17
Cc1nnc([C@@]23CCO[C@@H]2CCN(S(=O)(=O)c2cccnc2)C3)o1	18.46
CS(=O)(=O)NCc1cn2c(n1)CN(Cc1cccnc1)CC2.O=C(O)C(F)(F)F.O=C(O)C(F)(F)F	42.6
NC(=O)N1C[C@H]2CN(Cc3nccs3)C[C@H]2C1.O=C(O)C(F)(F)F	-3.349
Cl.Cl.NCC1CN(c2ncnc3[nH]cnc23)CCO1 (configuration not stated)	-17.53
CCN(C)c1ncnc2c1CCN(Cc1csc(C)n1)CC2.O=C(O)C(F)(F)F.O=C(O)C(F)(F)F	2.134
Cn1ccnc1CN1CCCCC1c1nc(-c2ccccc2)no1 (configuration not stated)	51.73
COCCCNC(=O)CN(C)C(=O)c1ccccc1O	-10.97
O=C(O)C(F)(F)F.O=C(O)C(F)(F)F.O=C(c1cccnc1)N1Cc2nccn2CC(COc2cccnc2)C1 (configuration not stated)	-22.14
COCCNC(=O)Cn1c(C)cc2nc(SC)n(CC(C)C)c(=O)c21	-7.488
CCCN1CCCC2(CCN(Cc3cncn3C3CCCC3)C2)C1=O (configuration not stated)	-6.674
COc1ccccc1C(=O)N1CC(=O)N(Cc2ccco2)CC(O)C1 (configuration not stated)	54.55
